LASV entry inh = Lassa virus entry inhibition; Lassa virus pseudotype entry inhibition, cell reporter; Potency, µM (series often up to 37.9 µM), inactives show top-dose activity change, negative = inhibition, actives largely listed as inhibitors; 300,000 compounds, 1.2% hits; calls by dose curve; tested in HEK293 cells; note: potency is the fitted concentration of half-maximal effect; % is set by controls: 0 for no effect and ±100 for the full control effect; nearly all actives have a fitted effect of over 50% in size
Pf growth 48h = P. falciparum growth inhibition at 48 hours (one generation). P. falciparum luciferase growth in erythrocytes, 48 h. Potency, µM (top dose mostly 28.7 µM), inactives show at the top dose activity change, negative = inhibition, usual class: inhibitors. 310,000 compounds, 5.9% hits. AID 504832; note: potency is the fitted concentration of half-maximal effect; % is set by controls: 0 for no effect and ±100 for the full control effect
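Luciferase-expressing P. falciparum in infected erythrocytes (2% hematocrit, 0.1% parasitemia final) in RPMI 1640/0.5% Albumax were exposed to compound for 48 hours at 37 C, 5% CO2; growth read as luminescence.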
MARV entry inh = Marburg virus entry inhibition | Marburg virus pseudotyped entry inhibition, cell reporter | Potency, µM (series often up to 37.8 µM), for the others: top-dose activity change, negative = inhibition, usual class: inhibitors | 300,000 compounds, 1.8% hits | AID 540276; calls by dose curve; tested in HEK293 cells; note: potency is the fitted concentration of half-maximal effect; % is set by controls: 0 for no effect and ±100 for the full control effect
Pf growth 96h = P. falciparum growth inhibition at 96 hours. 320,000 compounds, 6.9% hits. P. falciparum luciferase reporter growth, 96 h. Potency, µM (doses to about 28.7 µM), inactives show at the top dose activity change, negative = inhibition, most hits filed as inhibitors; note: potency is the fitted concentration of half-maximal effect; % is set by controls: 0 for no effect and ±100 for the full control effect
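Cell-based qHTS: luciferase-tagged P. falciparum in erythrocytes (2% hematocrit, 0.05% parasitemia final) incubated with compounds for 96 hours, 37 C, 5% CO2; luciferase detection reagent then added and luminescence measured.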
Cycloheximide cs = counter-screen hit for Shiga toxin inhibitors, cycloheximide; 300,000 compounds, 12% hits; max response, %; cell reporter, cycloheximide protein synthesis inhibition counterscreen; in the data active = max response mostly above about 13%, no sharp cut-off; inactive = mostly below about 14%; note: read at 38.3 µM for the half of the compounds with a filed dose; 0% is about no effect
Shiga toxin inh = blocks Shiga toxin action in Vero cells. Vero cells, Shiga toxin protein synthesis inhibition reporter. 290,000 compounds, 9.2% hits. inhibition, % at 38.7 µM; in the data active = inhibition mostly above about 28%, no sharp cut-off; inactive = mostly below about 43%; note: 0% is about no effect
Active calls of the source: *; ! = repeats disagree; [ ] = another dose, or the depositor's remark. Hits are enriched below; roughly 19% of the tested compounds scored in any of these assays. Unless noted, calls come from the whole dose curve; as a rule, active = well fitted inhibition curve with a large enough effect; inconclusive = small, poorly fitted or top-dose-only effect, or another doubt; inactive = no such curve, though single readings can be large or run the other way.

How did COc1cccc2c1[C@H](C=Cc1ccccc1)[C@@H]([C@H](O)CO)OC2 do in these assays?
LASV entry inh: -31%[14.3 µM]; MARV entry inh: -11%[14.2 µM]

Results for O=C1[C@@H]2Cc3c([nH]c4ccccc34)C(c3ccc([N+](=O)[O-])cc3)N2C(=O)CN1C1CC1 (some centres undefined) ?
Pf growth 48h: 10%[0.00184 µM]; Pf growth 96h: inconclusive; Cycloheximide cs: -2; Shiga toxin inh: 2

Results for O=C(NCC(=O)N1CCCC1)c1ccc(Cl)cc1 ?
LASV entry inh: 28%[46.1 µM]; Pf growth 48h: 12%; MARV entry inh: 3%[46.1 µM]; Pf growth 96h: -13%; Cycloheximide cs: 16*; Shiga toxin inh: 27*

Results for CC(OC(=O)Cn1[nH]c(=O)c2ccccc2c1=O)C(=O)Nc1ccc(F)cc1 (centres undefined) ?
LASV entry inh: -3%; Pf growth 48h: 0%; MARV entry inh: -2%; Pf growth 96h: 12%

How did CN(C=O)CP(=O)(O)CN(C)C=O do in these assays?
LASV entry inh: -2%; Pf growth 48h: 54%; MARV entry inh: 4%; Pf growth 96h: 0%; Cycloheximide cs: -3; Shiga toxin inh: -28

Results for Cc1ccc(C(=O)Nc2c(N)nc(SCC(=O)Nc3cc(C)on3)[nH]c2=O)cc1 ?
LASV entry inh: -7%; Pf growth 48h: inconclusive; MARV entry inh: 2%; Pf growth 96h: 47%; Cycloheximide cs: 2; Shiga toxin inh: 13

Results for O=C(OCC(=O)N1CCc2ccccc21)[C@@H]1CCCN1S(=O)(=O)c1ccccc1F ?
Pf growth 48h: -16%; Pf growth 96h: -11%

Results for CCOC(=O)c1ccc(NC(=O)c2cn(-c3ccccc3)nc2-c2ccc(Br)cc2)cc1 ?
LASV entry inh: 12%[46.1 µM]

How did CCOC(=O)c1cc2c(ccn2-c2ccc(F)cc2)n1CC(=O)NC(C)(C)C do in these assays?
Pf growth 48h: inconclusive; Pf growth 96h: -28%; Cycloheximide cs: -2; Shiga toxin inh: -3

How did Cc1ccc(C)c(NC(=O)CN(C)C(=O)c2ccc(-c3ccc(Cl)cc3)o2)c1 do in these assays?
LASV entry inh: inconclusive; Pf growth 48h: 1.5µM*; MARV entry inh: -13%[46.1 µM]; Pf growth 96h: 13µM*

What do the screens show for `COc1ccc2sc(NCc3ccccc3)nc2c1`?
Pf growth 48h: 181%; Pf growth 96h: 184%; Cycloheximide cs: 48*; Shiga toxin inh: 146*

How did Nc1ccc2nc(-c3ccc(Cl)cc3)[nH]c2c1 do in these assays?
Pf growth 96h: inconclusive; Cycloheximide cs: 62*; Shiga toxin inh: 97*

Results for COc1ccc(CNC(=O)C(c2ccc(C)o2)N(Cc2cccs2)C(=O)Cc2cccs2)cc1 (centres undefined) ?
LASV entry inh: 11µM*; Pf growth 48h: 15µM*; MARV entry inh: inconclusive; Pf growth 96h: 160%; Cycloheximide cs: 13; Shiga toxin inh: -7

How did CC1(C)C(=O)Nc2ccccc2N1C(=O)CSc1nnc2ccccn12 do in these assays?
LASV entry inh: -19%; Pf growth 48h: -4%; MARV entry inh: 16%; Pf growth 96h: -1%; Cycloheximide cs: -1; Shiga toxin inh: -2

How did COc1cc(/C=N/OCC(=O)Nc2cc(C)on2)ccc1OCc1ccccc1 do in these assays?
LASV entry inh: -2%; Pf growth 48h: inconclusive; MARV entry inh: -8%; Pf growth 96h: -2%; Cycloheximide cs: 18*; Shiga toxin inh: 104*

How did O=S(=O)(c1ccccc1)[C@@]1(c2ccc(Br)cc2)C[C@@H]2ON=C(c3cccc(Br)c3)[C@@H]2C1 do in these assays?
Pf growth 48h: 9.3µM*; Pf growth 96h: inconclusive

Results for O=C(CSc1ccccc1F)Nc1ccc2c(c1)OCO2 ?
LASV entry inh: -4%; MARV entry inh: 0%

How did COc1cccc(CN(C)C(=O)CSc2nc3ccccc3[nH]2)c1OC do in these assays?
LASV entry inh: 26%[46.1 µM]; Pf growth 48h: -10%; MARV entry inh: 7%[46.1 µM]; Pf growth 96h: 0%; Cycloheximide cs: 26*; Shiga toxin inh: 46*

What do the screens show for `COC(=O)c1c(NC(=O)CCS(=O)(=O)c2ccccc2)sc2c1CCN(C)C2`?
LASV entry inh: 0%; Pf growth 48h: 13µM*; MARV entry inh: -3%; Pf growth 96h: inconclusive; Cycloheximide cs: 0; Shiga toxin inh: -8

Results for Cc1c(C#N)c(O)[nH]c(=O)c1N=Nc1ccc(Br)cc1C(=O)O ?
LASV entry inh: 2%; Pf growth 48h: -3%; MARV entry inh: 16%[46.1 µM]; Pf growth 96h: -17%; Cycloheximide cs: -1; Shiga toxin inh: -5

Results for O=C(c1ccc(F)cc1)c1ccc(N2CCCC2)cc1 ?
LASV entry inh: inconclusive; Pf growth 48h: inconclusive; MARV entry inh: inconclusive; Pf growth 96h: inconclusive; Cycloheximide cs: 63*; Shiga toxin inh: 151*

Results for O=c1cc(O)n(-c2ccc(F)cc2)c(=S)[nH]1 ?
LASV entry inh: inconclusive; MARV entry inh: 0%; Pf growth 96h: inconclusive; Cycloheximide cs: 10; Shiga toxin inh: 27

Results for C=C(C)c1cccc(C(C)(C)NC(=O)NC(c2ccccc2)c2ccc(OC)cc2)c1 (centres undefined) ?
LASV entry inh: -16%; Pf growth 48h: inconclusive; MARV entry inh: inconclusive; Pf growth 96h: 12µM*; Cycloheximide cs: 6; Shiga toxin inh: -9

Results for COCCN1C(=O)N(c2cccc(OC)c2)C(=O)C1CC(=O)Nc1ccccc1 (centres undefined) ?
LASV entry inh: -12%[46.1 µM]; MARV entry inh: inconclusive

Results for O=C(N/N=C/c1ccccn1)c1ccc2nc[nH]c2c1 ?
LASV entry inh: 9%; Pf growth 48h: 39%; MARV entry inh: 6%[46.1 µM]; Pf growth 96h: 45%; Cycloheximide cs: -2; Shiga toxin inh: -5

What do the screens show for `COc1ccc(C=O)cc1CN1CCCN(Cc2ccccc2F)S1(=O)=O`?
LASV entry inh: 2%[46.1 µM]; Pf growth 48h: 16%; MARV entry inh: 1%[46.1 µM]; Pf growth 96h: 25%; Cycloheximide cs: 0; Shiga toxin inh: 6

Results for COc1ccc(-c2cc(C(F)(F)F)nc(SCC(=O)N(C)Cc3cn(C)nc3C)n2)cc1OC ?
LASV entry inh: inconclusive; Pf growth 48h: -3%; MARV entry inh: inconclusive; Pf growth 96h: inconclusive; Cycloheximide cs: 4; Shiga toxin inh: 3

What do the screens show for `O=C(COC(=O)c1cccc([N+](=O)[O-])c1)NNC(=O)c1cccs1`?
Pf growth 48h: 4%; Pf growth 96h: -19%

Results for O=c1c2cc(NC(=S)NCCCN3CCC(Cc4ccccc4)CC3)ccc2nc2n1CCCCC2 ?
LASV entry inh: inconclusive; Pf growth 48h: inconclusive; MARV entry inh: 7.1µM*; Pf growth 96h: inconclusive; Cycloheximide cs: -2; Shiga toxin inh: -12

Screens: PubChem BioAssay, National Center for Advancing Translational Sciences (NCATS)
